Measured values as given in the supplement of paper PMC11624193, “Coupling cellular drug-target engagement to downstream pharmacology with CeTEAM” (Nature Communications, 2024).
Counter-ions that a name gives are not always drawn. Values without a mark were called inactive.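 The calls were made as follows: active = log2 fold change beyond 2 SD from the library mean after excluding viability outliers; inactive = within 2 SD.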

These molecules were tested against PARP1 L713F-nLuc biosensor (HCT116) (UniProt P09874) (assay: PARP1 L713F-nLuc/akaLuc ratio relative to DMSO control (biosensor stabilization) (fold change); higher = more PARP1 biosensor stabilization (target engagement / stabilizer), active = hit call of the paper). Conditions: stock concentration (mM; final µM = stock mM x 1): 10; 24 h.
Chain of PARP1 L713F-nLuc biosensor (HCT116) (P09874 whole entry L713F, looked up): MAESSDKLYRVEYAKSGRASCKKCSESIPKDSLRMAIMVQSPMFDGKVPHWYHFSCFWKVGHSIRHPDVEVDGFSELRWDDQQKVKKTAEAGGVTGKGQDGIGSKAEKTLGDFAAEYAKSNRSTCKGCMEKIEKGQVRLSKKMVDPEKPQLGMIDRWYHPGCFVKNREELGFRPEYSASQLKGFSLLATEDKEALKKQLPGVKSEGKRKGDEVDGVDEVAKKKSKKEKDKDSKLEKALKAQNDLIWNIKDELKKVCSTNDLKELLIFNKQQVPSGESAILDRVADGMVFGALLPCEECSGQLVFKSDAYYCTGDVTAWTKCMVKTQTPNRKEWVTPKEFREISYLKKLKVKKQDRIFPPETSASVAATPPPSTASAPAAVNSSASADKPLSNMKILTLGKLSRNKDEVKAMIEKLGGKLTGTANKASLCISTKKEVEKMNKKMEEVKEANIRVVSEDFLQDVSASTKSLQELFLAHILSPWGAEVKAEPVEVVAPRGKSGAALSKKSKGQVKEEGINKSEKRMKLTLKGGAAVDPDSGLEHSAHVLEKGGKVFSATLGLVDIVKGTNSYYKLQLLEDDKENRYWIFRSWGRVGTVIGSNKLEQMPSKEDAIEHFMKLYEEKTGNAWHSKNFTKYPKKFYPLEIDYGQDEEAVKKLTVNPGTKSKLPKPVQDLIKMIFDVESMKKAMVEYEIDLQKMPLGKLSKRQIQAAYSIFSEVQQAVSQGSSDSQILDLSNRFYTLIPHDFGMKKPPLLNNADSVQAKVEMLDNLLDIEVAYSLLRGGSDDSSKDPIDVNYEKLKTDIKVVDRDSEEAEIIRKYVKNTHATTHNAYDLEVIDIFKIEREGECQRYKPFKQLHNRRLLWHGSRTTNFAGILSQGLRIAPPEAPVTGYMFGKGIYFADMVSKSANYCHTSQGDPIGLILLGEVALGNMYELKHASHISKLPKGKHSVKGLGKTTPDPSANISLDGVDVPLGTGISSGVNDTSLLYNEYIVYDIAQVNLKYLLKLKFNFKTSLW
For `CCN(C(=O)c1ccccc1OC)c1cc2c(cc1N1CCNC[C@H]1C)n(C)c(=O)n2C`, the “PARP1 L713F-nLuc/akaLuc ratio” value was 0.597. `Cc1nc2cccc(N)c2c(=O)n1C1CCC(=O)NC1=O` (centres undefined) [Avadomide(CC-122)] was tested, and the “PARP1 L713F-nLuc/akaLuc ratio” value was 0.983. For `NNc1nncc2ccccc12` [Hydralazine (hydrochloride)], the “PARP1 L713F-nLuc/akaLuc ratio” value was 0.617. For `NC(=O)c1cc(F)cc2c1C(=O)N(C1CCN(C3CCC(F)(F)CC3)CC1)C2`, the “PARP1 L713F-nLuc/akaLuc ratio” value was 6 (active). With `CC1=C(CC[C@@H](C)CO[C@@H]2O[C@H](CO)[C@@H](O)[C@H](O)[C@H]2O)O[C@H]2C[C@H]3[C@@H]4CC=C5C[C@@H](O[C@@H]6O[C@H](CO)[C@@H](O[C@@H]7O[C@@H](C)[C@H](O)[C@@H](O)[C@H]7O)[C@H](O)[C@H]6O[C@@H]6O[C@@H](C)[C@H](O)[C@@H](O)[C@H]6O)CC[C@]5(C)[C@H]4CC[C@]3(C)[C@@H]12` [Pseudoprotodioscin] the “PARP1 L713F-nLuc/akaLuc ratio” value was 0.989. `N#Cc1ccc(-c2cnc3[nH]cc(NC(=O)c4cccnc4)c3c2)cc1` was tested, and the “PARP1 L713F-nLuc/akaLuc ratio” value was 0.668. With `COc1ccccc1S(=O)(=O)Nc1ccc2c3c(cc(-n4cnc(C)c4)nc13)C(=O)N2C` the “PARP1 L713F-nLuc/akaLuc ratio” value was 1.04. With `CC[C@H](NC(=O)[C@H](C)NC)C(=O)N1C[C@@H](O)C[C@H]1Cc1c(-c2[nH]c3cc(F)ccc3c2C[C@@H]2C[C@H](O)CN2C(=O)[C@H](CC)NC(=O)[C@H](C)NC)[nH]c2cc(F)ccc12` [Birinapant] the “PARP1 L713F-nLuc/akaLuc ratio” value was 0.946. In the case of `CC(NC(=O)c1ccccc1/N=C/c1c(O)ccc2ccccc12)c1ccccc1` (centres undefined) [Sirtinol], the “PARP1 L713F-nLuc/akaLuc ratio” value is reported as 0.699.
